Source: PubChem BioAssay
Most compounds without a hit are left out; they make up all but 12% or so of the library.
JMJD2A Tudor = JMJD2A Tudor domain (human) inhibition. hit rate 4.4% among 390,000. AlphaScreen JMJD2A-Tudor / H3K4me3 peptide binding. O75164. Potency, µM (top dose mostly 114 µM), most hits filed as inhibitors; further: nearly all actives have a fitted effect of over 50% in size
G9a inh = inhibitors of human histone lysine methyltransferase G9a | hit rate 8.8% among 350,000 | G9a H3K9 monomethylation, AlphaScreen, 2 h | Potency, µM (titrated, usually from 102 µM), usual class: inhibitors | Q96KQ7; further: nearly all actives have a fitted effect of over 75% in size
Target sequence (Q96KQ7 913-1193 limits assumed): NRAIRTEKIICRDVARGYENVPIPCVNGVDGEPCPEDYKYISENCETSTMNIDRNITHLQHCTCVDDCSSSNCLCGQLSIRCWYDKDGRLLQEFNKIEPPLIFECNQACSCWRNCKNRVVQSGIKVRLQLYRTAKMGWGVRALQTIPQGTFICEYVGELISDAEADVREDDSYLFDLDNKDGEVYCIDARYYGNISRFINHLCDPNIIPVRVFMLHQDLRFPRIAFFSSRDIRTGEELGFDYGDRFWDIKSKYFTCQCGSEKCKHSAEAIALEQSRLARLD
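G9a (20 nM) was preincubated 15 min with compound, then reacted 2 h at room temperature with 500 nM biotin-H3K9 peptide and 20 µM SAM. Monomethyl-H3K9 detected by AlphaScreen using anti-H3K9me1 antibody.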
PLK1 PBD inh = PLK1 (human) polo-box domain binding inhibition; P53350; Potency, µM, actives largely listed as inhibitors; Plk1 PBD binding of FITC phosphopeptide, fluorescence polarization; hit rate 2.8% among 360,000; further: series mostly up to about 57 µM; nearly all actives have a fitted effect of over 65% in size
PI5P4Ka inh = PI5P4K alpha (human) kinase inhibition; P48426; PI5P4Kalpha enzyme, ADP-Glo luminescence, 60 min; stronger effect = lower value; max response, %; hit rate 1.2% among 330,000; AID 652105; active means max response of -50% or lower; inconclusive means between -30% and -50%; inactive means -30% or higher; further: value at the top dose of about 77 µM
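Controls without substrate or without enzyme flank wells where PI5P4Kalpha converts substrate using 5 microM ATP (final). Incubation lasts 60 minutes at room temperature; ADP formed is read by ADP-Glo luminescence.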
BAZ2B inh = blocks human BAZ2B; Q9UIF8; AlphaScreen BAZ2B-H3K14Ac peptide displacement; Potency, µM (series often up to 114 µM), hits mostly inhibitors; hit rate 4.4% among 360,000; AID 504333; further: nearly all actives have a fitted effect of over 60% in size
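AlphaScreen displacement: compounds (up to 110uM) incubated 30 min at room temperature with a preformed 50 nM BAZ2B/50 nM biotinylated H3K14Ac peptide complex in PBS pH 7.4 with Tween-20. Donor and acceptor beads at 10 ug/mL final added, 20 min light-protected before reading.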
HP1b chromo inh = inhibitors of HP1-beta chromodomain binding to methylated histone tails | AlphaScreen HP1-beta / biotin-H3K9me3 peptide binding | Potency, µM (series often up to 114 µM), usual class: inhibitors | AID 540317 | hit rate 0.56% among 390,000; further: nearly all actives have a fitted effect of over 70% in size
Target sequence (P83916 whole entry, looked up): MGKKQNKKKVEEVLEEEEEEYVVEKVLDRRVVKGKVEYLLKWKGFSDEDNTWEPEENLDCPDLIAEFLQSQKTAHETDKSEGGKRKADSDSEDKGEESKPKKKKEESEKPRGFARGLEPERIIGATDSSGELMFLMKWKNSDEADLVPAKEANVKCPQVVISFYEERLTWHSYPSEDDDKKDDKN
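HP1-beta protein (50 nM final) preincubated 30 min at room temperature with biotinylated H3(1-18)K9me3 peptide (50 nM) in PBS pH 7.4, 0.01% Tween-20, then compound added for 30 min. AlphaScreen streptavidin donor/nickel chelate acceptor beads (10 ug/mL final), 30 min dark, luminescence read.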
Numbers stand for hits; - = inactive; ? = inconclusive; . = not tested or not shown; [ ] = remark or other dose. Unless noted, the call rests on the fitted dose curve; in most records, active means well fitted curve in the direction sought with a large enough effect; inconclusive means small, poorly fitted or top-dose-only effect, or another doubt; inactive means no such curve, though single readings can be large; an effect the other way counts as inactive or inconclusive.

SMILES | JMJD2A Tudor | G9a inh | PLK1 PBD inh | PI5P4Ka inh | BAZ2B inh | HP1b chromo inh
Cc1ccc(S(=O)(=O)N2CCOCC2)cc1N/N=C(\C#N)c1nc2ccccc2[nH]1 | - | 35µM | - | - | - | -
COc1ccc(Nc2nc(OC)nc(OC)n2)cc1 | - | - | - | - | - | -
CC(C)C1=CC2=CCC3C(C)(C(=O)O)CCCC3(C)C2CC1 (configuration not stated) (tested in a mixture with another compound) | . | 70.8µM | . | . | - | .
CCOC(=O)c1c(CN(C)C)n(C)c2c(O)c(N=NC(N)=O)c3ccc(Br)cc3c12 | 35µM | - | 21µM | - | - | -
CCOC1=NN(c2ccc(Cl)cc2)C(=O)/C1=C\N(C)C | - | 56µM | - | - | - | -
COc1ccc(C(C#N)=Cc2ccc(NC(C)=O)cc2)cc1 | - | . | - | - | . | -
COc1ccccc1-c1cc(C(=O)Nc2sc3c(c2C#N)CCC(C)C3)c2ccccc2n1 (configuration not stated) | -[11.4 µM] | -[2.33 µM] | 27µM | - | - | -
O=c1cc(Cc2ccccc2)[nH]c(=S)[nH]1 | ? | ? | - | - | - | -
Cc1nn(C)c2c1c(-c1ccccc1)cc(=O)n2CC(=O)NC(C)C | - | - | . | . | - | -
CCOC(=O)c1c(NC(=O)c2cc(C)on2)sc(C)c1C | - | 3.2µM | . | . | - | -
Cc1c(NC(=O)Nc2cccc(Cl)c2)c(=O)n(-c2ccccc2)n1C | - | - | - | . | - | -
CC1CN(CCOc2ccccc2C(C)C)CC(C)O1 (configuration not stated) | 22µM | 10µM | - | - | ? | ?
CCOc1ccc(-c2n[nH]c(=S)o2)cc1 | ? | 5µM | - | ? | . | -
Cc1ccc(NC(=O)C(C)Sc2nc(-c3ccccc3)cc(=O)[nH]2)cc1 (configuration not stated) | - | - | - | - | - | -
COc1ccc(C(=O)C2CCCN(C(=O)CSC)C2)cc1OC (configuration not stated) | - | 70.8µM | - | - | - | -
CCOC(=O)C(NCc1ccc(F)cc1)(NC(=O)c1ccccc1)C(F)(F)F (configuration not stated) | - | - | - | - | - | -
O=C1N/C(=C/c2ccsc2)C(=O)N1c1ccccc1 | - | . | - | - | - | -
Cn1ccsc1=NC(=O)c1ccc([N+](=O)[O-])o1 | 56.2µM | ? | - | -59.9 | - | ?
CCCC(=O)NC(c1ccccc1)c1ccc2cccnc2c1O (configuration not stated) | 45µM | - | - | - | 25µM | -
CCN(CC)c1ccc(S(=O)(=O)N2CCCCC2)cc1NC(=O)C1CSC2(C)CCC(=O)N12 (configuration not stated) | - | - | - | - | - | -
O=C(CSc1nc2ccccc2n1S(=O)(=O)c1ccccc1)N1CCCCC1 | - | 70.8µM | - | - | - | -
CCn1c(SCC(=O)c2ccc3c(c2)OCCO3)nnc1C(C)C | - | 45µM | - | - | - | -
O=C(Nc1ccccc1)Nc1cccc(C(F)(F)F)c1 | -[11.4 µM] | - | - | - | - | -
COc1cc(C(=O)NCCN2CCN(C(=O)c3cc(OC)c(OC)c(OC)c3)CC2)cc(OC)c1OC | - | - | - | - | - | -
CC(C)(C)C1=CC=C(C(C)(C)C)C(=O)C1=O | . | 2.2µM | . | . | - | .
SMILES | JMJD2A Tudor | G9a inh | PLK1 PBD inh | PI5P4Ka inh | BAZ2B inh | HP1b chromo inh
COc1ccc(-n2c3c(cc(C(=O)NNc4ccccc4C)c2=O)C(=O)CC(C)(C)C3)cc1 | - | 50µM | - | - | . | -
O=S(=O)(c1ccc(C(F)(F)F)cc1)N1CCN(S(=O)(=O)c2ccc3c(c2)OCCO3)CC1 | - | . | . | . | . | .
O=C1NC(=Nc2ccc(O)cc2)S/C1=C\C=C\c1ccco1 | -[11.4 µM] | 50µM | ? | ? | ? | -
O=c1c2c([N+](=O)[O-])cc([N+](=O)[O-])cc2sn1Cc1ccccc1 | 4.5µM | 1µM | 0.75µM | -80 | 3.5µM | ?
O=C(c1cc(C(F)(F)F)cc(C(F)(F)F)c1)N1CCC2(CC1)CN(c1ccccn1)C2 | . | -[12.7 µM] | . | . | . | .
COc1ccccc1NC(=O)C1CCC(CNS(=O)(=O)c2ccc3c(c2)CC(C)N3C(C)=O)CC1 (configuration not stated) | - | - | . | . | - | -
Cc1nnc(NC(=O)C2COc3ccccc3O2)s1 (configuration not stated) | - | - | 21µM | - | - | -
COc1cc(C(=O)N2CCN(S(=O)(=O)c3cccs3)CC2)cc(OC)c1C | 79.4µM | 4.47µM | - | - | 50.1µM | -
